Most compounds without a hit are left out; they make up all but 3.2% or so of the library.
rCAG RNA binder – molecules binding r(CAG) RNA repeats | r(CAG) RNA repeat, TO-PRO-1 dye displacement fluorescence | inhibition, % at 3 µM | 370,000 tested, 1.3% active | AID 651821;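 active means inhibition above the plate cutoff, the mean of all test compounds on that plate plus 3 SD, cut at about 35% in these data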;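 further: 0% = DMSO alone and 100% = 100 µM mitoxantrone as full dye displacement; higher means more dye released from RNA so lower well fluorescence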
sPLA2-III inh – Blocks human group III sPLA2 activity; Q9NZ20; QFRET BODIPY PC-A2 liposome hydrolysis, fluorescence; inhibition, % at 12.2 µM; 370,000 tested, 0.56% active;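 active means inhibition above mean plus 3 SD of compounds lying within the high and low control bounds, cut at about 19% in these data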;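 further: 0% = median of test compound wells and 100% = no enzyme DMSO wells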
Target sequence (Q9NZ20 whole entry, looked up): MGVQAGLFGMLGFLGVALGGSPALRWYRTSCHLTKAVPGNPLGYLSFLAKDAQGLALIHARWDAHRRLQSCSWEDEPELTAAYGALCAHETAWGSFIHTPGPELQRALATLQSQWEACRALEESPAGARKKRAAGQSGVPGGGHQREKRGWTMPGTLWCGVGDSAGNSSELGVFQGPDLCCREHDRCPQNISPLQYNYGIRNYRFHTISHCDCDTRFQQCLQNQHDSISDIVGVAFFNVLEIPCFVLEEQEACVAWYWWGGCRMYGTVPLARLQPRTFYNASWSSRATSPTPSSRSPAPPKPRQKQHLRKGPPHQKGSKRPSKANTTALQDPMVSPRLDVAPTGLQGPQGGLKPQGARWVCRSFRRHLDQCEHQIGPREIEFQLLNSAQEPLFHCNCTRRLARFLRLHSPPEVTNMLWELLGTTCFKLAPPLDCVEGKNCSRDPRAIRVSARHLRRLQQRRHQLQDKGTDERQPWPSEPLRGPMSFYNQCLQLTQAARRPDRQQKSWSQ
bovine MsrA act – bovine methionine sulfoxide reductase A activation | purified bovine MsrA, absorbance read-out | activation, % at 10.6 µM | 360,000 tested, 0.3% active | AID 602163; in the data active means activation above about 7.5%;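 further: 0% = vehicle and 100% = reference activator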
MsrA inh – inhibits bovine methionine sulfoxide reductase A; purified bovine MsrA, absorbance read-out; inhibition, % at 15.5 µM; 360,000 tested, 0.75% active; AID 651718; in the data active means inhibition above about 4.5%;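 further: 0% = vehicle wells with enzyme and 100% = reference inhibitor wells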
PG9 Ab binder – small molecules binding HIV-1 gp120 antibody PG9. TR-FRET gp120-PG9 antibody binding. inhibition, % at 6.7 µM. 360,000 tested, 0.43% active. AID 624416; in the data active means inhibition above about 8.5%
rCAG bind conf – r(CAG) RNA repeat binding, confirmation | 4,300 tested, 70% active | TO-PRO-1 dye displacement fluorescence | inhibition, % at 3 µM | shares compounds with rCAG RNA binder;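 active means inhibition above a per-plate cutoff, the mean inhibition of sample wells plus 3 SD, cut at about 35% in these data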;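 further: loss of TO-PRO-1 fluorescence as compound displaces dye from 1x1 AA loop RNA; 0% = DMSO only wells and 100% = 100 µM mitoxantrone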
dCAG dye counter – disrupts DNA CAG TO-PRO-1 complex, flagging rCAG hits | shares compounds with rCAG RNA binder | d(CAG) DNA oligo TO-PRO-1 dye displacement, fluorescence | inhibition, % at 3 µM | 4,300 tested, 94% active;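 active means inhibition above its plate's cutoff, the mean test-well inhibition plus 3 SD, cut at about 4.8% in these data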;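 further: 0% = DNA dye mix with DMSO and 100% = 100 µM mitoxantrone; hits displace the dye from DNA and so lower well fluorescence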
dCAG dye DR – DNA CAG dye complex inhibition, dose response counter-screen; DNA CAG/GTC duplex TO-PRO-1 dye displacement fluorescence; AID 686960; IC50, µM; 250 tested, 20% active; shares compounds with rCAG RNA binder; in the data active means IC50 below about 10 µM
An asterisk follows results filed as active; i = inactive; / = not tested or not shown.

SMILES	rCAG RNA binder	sPLA2-III inh	bovine MsrA act	MsrA inh	PG9 Ab binder	rCAG bind conf	dCAG dye counter	others
O=C(O)CN1C(=O)/C(=C2\SC(=S)N(C(Cc3ccccc3)C(=O)O)C2=O)c2ccccc21 (stereo not given)	69*	2	-3	1	-5	47*	12*
COC(=O)[C@]12C[C@H](CC(=O)N3CCN(C(=O)C4CC4)CC3)C(=O)N(Cc3cccc4ccccc34)C1=C[C@H](COCc1ccccc1)O[C@@H]2C	7	-2	/	/	/	/	/
CCCCCCCC/C=C\CCCCCCCC(=O)NCCc1ccc(O)c(O)c1	47*	5	-6	1	-2	21	7.2*
Cc1cc2c(s1)c1cnn(Cc3c(Cl)ccc(C)c3F)c(=O)c1n2C	/	-3	/	/	/	/	/
N#Cc1c(-c2ccccc2)nc(SCC(=O)N(c2ccccc2)c2ccccc2)[nH]c1=O	73*	-42	-2	1	2	82*	41*
C(=N\Nc1nc2ccccc2[nH]1)/c1cccs1	5	4	-1	1	-9	/	/
COC(=O)C1=C(C)N(Cc2ccc(C(F)(F)F)cc2)C(=NCc2ccccc2)NC1c1ccc(C(F)(F)F)cc1 (stereo not given)	8	8	/	-1	0	/	/
CCOc1cc(/C=C(/C#N)c2nc3ccccc3[nH]2)ccc1OCc1ccc(C(=O)O)o1	49*	-9	-3	1	-7	39*	8.6*
Cc1ccc(S(=O)(=O)N/N=C/c2ccc(OS(=O)(=O)c3ccc(C)c([N+](=O)[O-])c3)cc2)cc1	35*	-31	-1	0	-3	50*	15*
CCOc1ccccc1-n1c(SCC(=O)Nc2ccccc2C(=O)O)nc2ccccc2c1=O	35*	-7	-5	0	2	30	7.8*
CN(C)c1nc(NCc2ccccc2)nc(SCC(=O)Nc2ccccc2Cl)n1	-2	-5	-1	0	-3	/	/
Cc1ccccc1NC(=O)Nc1nc(C(N)C2CCCCC2)cs1 (stereo not given)	20	17	-8	2	-1	/	/
Cc1[nH]c2ccccc2c1N=Nc1ccccc1C(=O)O	53*	-13	-4	1	-7	19	5.7*
CCOc1ccc(NC(=S)Nc2ccc(OC)cc2)cc1	-2	8	-1	1	-3	/	/
O=C(Nc1ccccc1)OCCN1CCCC12CCC(c1ccccc1)CC2 (stereo not given)	/	7	/	/	/	/	/
CC(=O)c1cc(-c2ccccc2)c(=O)n2c1CCC2	5	0	/	/	/	/	/
CN(C)CC(=O)N[C@H]1C[C@@H]2O[C@@H](CO)CC[C@@H]2O[C@@H]1CCc1ccc(C2=CCCCC2)cc1	-1	-19	/	/	/	/	/
C[C@@H]1CCCCO[C@H](CN(C)Cc2ccc(C(=O)O)cc2)[C@H](C)CN([C@@H](C)CO)C(=O)c2cc(NC(=O)Nc3ccc(C(F)(F)F)cc3)ccc2O1	50*	-61	-8	0	-2	53*	15*
O=[N+]([O-])c1ccc(S(=O)(=O)Nc2ccc(-c3ccccc3)cc2)cc1	45*	-37	-2	0	-1	35*	8.7*
CC1=NN(c2ccc(C)cc2)C(=O)/C1=C/c1ccc(-c2cc([N+](=O)[O-])ccc2O)o1	56*	1	-1	0	-3	64*	34*
O=C(Nc1ccc(C(=O)O)cc1)/C(=C/c1ccc2c(c1)OCO2)NC(=O)c1cccc(Br)c1	50*	-9	-12	4	1	41*	10*
Cn1c(SCC(=O)Nc2cccc3ccccc23)nc(O)cc1=O	41*	-15	-1	1	-2	10	4
C=CCN1C(=O)[C@@H](CC(=O)NCc2cccs2)[C@]2(C(=O)OCC)CCCCC/C=C/12	1	-5	/	/	/	/	/
CC1=Nc2cc(C(=O)O)ccc2Sc2ccc(Br)cc21	51*	-13	-5	-1	-1	55*	22*
O=C(O)C1CCN(C(=O)c2ccccc2N2C(=O)[C@@H]3Cc4c([nH]c5ccccc45)C(c4cccc(Cl)c4)N3C2=O)CC1 (stereo not given in full)	38*	-16	-1	2	0	47*	14*
COc1cc(Br)cc(/C=C/c2ccc3cccc(O)c3n2)c1O	36*	15	-1	1	-2	28	13*
